From the supplement of paper PMC4840960 come the findings set out here.

Molecules are shown by their SMILES.

The test system of test [1] is E18 rat cortical neuron-glia co-culture. The test can be described thus: fiber score / MBP score (myelination specific beyond OL differentiation) (ratio); higher = more myelination-specific MBP alignment. The settings on record: treatment time: 8 days (DIV5-DIV13). The procedure, abridged:
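Fiber score divided by MBP score is the read-out; fiber score is continuous MBP fiber length per Olig2+ nucleus, and MBP score is thresholded MBP area × intensity per Olig2+ nucleus. Primary E18 rat cortical co-cultures were dissociated with papain and seeded at 20,000 cells/well on poly-d-lysine/laminin 96-well plates. Library compounds at 1 or 5 µM were given in myelination medium from DIV5 to DIV13, after which cells were fixed in 4 % paraformaldehyde, immunostained for MBP and Olig2 with DAPI, and imaged in four 10X fields per well in duplicate wells.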

Test [2] has the same test system. The test can be described thus: myelination (MBP fiber length per Olig2+ nucleus), % of 1 µM DAPT response (DMSO = 0) (% of DAPT); higher = more myelination, active = 50 or more. The settings on record: treatment time: 8 days (DIV5-DIV13). The procedure, abridged:
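Four 10X fields in each of duplicate wells were analysed after cultures were fixed in 4 % paraformaldehyde and immunostained for MBP and Olig2, with DAPI as the nuclear counterstain. The cultures were papain-dissociated primary E18 rat cortical co-cultures at 20,000 cells/well on poly-d-lysine/laminin 96-well plates, dosed with library compounds at 1 or 5 µM in myelination medium from DIV5 to DIV13. The myelination readout was continuous straight MBP fiber length per Olig2+ nucleus, with 0.1 % DMSO set to 0 and a 1 µM positive control set to 100.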

`C[C@@H](O)[C@H]1C(=O)N2C(C(=O)O)=C(S[C@@H]3CN[C@H](C(=O)N(C)C)C3)[C@H](C)[C@H]12` [Meropenem]: the “fiber score / MBP score” value in test [1] (1 µM) is 0.99; in test [1] (5 µM) it was 0.804. The myelination in test [2] (1 µM) is 2.11 (inactive); in test [2] (5 µM) it was -19.5 (inactive).
The like results for `COc1ccc(/C=C/C(=O)Nc2ccccc2C(=O)O)cc1OC` [Tranilast] were, in that order, 0.857, 0.89, -12.7 (inactive) and -4.27 (inactive).
Taken in the same sequence, the figures for `Cc1nc(=O)c2cc(CN(C)c3ccc(C(=O)N[C@@H](CCC(=O)O)C(=O)O)s3)ccc2[nH]1` [Raltitrexed] were 1.33, 1.67, 177 and 591 (active).
The like results for `Clc1ccccc1C(c1ccccc1)(c1ccccc1)n1ccnc1` [Clotrimazole] were, in that order, 0.906, 1.15, 7.64 (inactive) and -27.1 (inactive).
On to `NCC(=O)CCC(=O)O` [Aminolevulinic Acid], for which the “fiber score / MBP score” value was determined as 1.11 in test [1] (1 µM) and 1.44 in test [1] (5 µM). Also, the results for the myelination in test [2] (1 µM) and in test [2] (5 µM) were 0.461 (inactive) and 39.4 (inactive), respectively.
The like results for `O=C(O)COCCN1CCN(C(c2ccccc2)c2ccc(Cl)cc2)CC1` (stereo not drawn) [Cetirizine] were, in that order, 0.908, 1.11, -5.85 (inactive) and -4.35 (inactive).
Consider `O=C(c1ccccc1)c1ccc2n1CCC2C(=O)O` (stereo not drawn) [Ketorolac], for which the entries for the “fiber score / MBP score” value in test [1] (1 µM) and in test [1] (5 µM) were 0.853 and 1.12, respectively. Further, the myelination is -4.81 (inactive) in test [2] (1 µM) and 2.63 (inactive) in test [2] (5 µM).
With `CC(C)C[C@H](NC(=O)[C@@H](COC(C)(C)C)NC(=O)[C@H](Cc1ccc(O)cc1)NC(=O)[C@H](CO)NC(=O)[C@H](Cc1c[nH]c2ccccc12)NC(=O)[C@H](Cc1cnc[nH]1)NC(=O)[C@@H]1CCC(=O)N1)C(=O)N[C@@H](CCCNC(=N)N)C(=O)N1CCC[C@H]1C(=O)NNC(N)=O` [Goserelin], the figures for the “fiber score / MBP score” value in test [1] (1 µM) and in test [1] (5 µM) were 0.788 and 0.867, respectively. Further, the myelination in test [2] (1 µM) was -8.02 (inactive); in test [2] (5 µM) it was -4.2 (inactive).
`CC(C)C[C@H](NC(=O)[C@@H](O)[C@H](N)Cc1ccccc1)C(=O)O` [Ubenimex]: the “fiber score / MBP score” value in test [1] (1 µM) worked out at 0.92; in test [1] (5 µM), 1.09. Moreover, the myelination in test [2] (1 µM) was -7.81 (inactive); in test [2] (5 µM), 1.09 (inactive).
Taken in the same sequence, the figures for `CO[C@H]1/C=C/O[C@@]2(C)Oc3c(C)c(O)c4c(O)c(c5c(nc6cc(C)ccn65)c4c3C2=O)NC(=O)/C(C)=C\C=C\[C@H](C)[C@H](O)[C@@H](C)[C@@H](O)[C@@H](C)[C@H](OC(C)=O)[C@@H]1C` [Rifaximin] were 0.779, 0.73, -4.06 (inactive) and -12 (inactive).
Take `O=C1Nc2ccccc2/C1=C1/Nc2ccccc2C1=O` [Indirubin]: the “fiber score / MBP score” value in test [1] (1 µM) is 0.896; in test [1] (5 µM), 0.71. In addition, the myelination in test [2] (1 µM) is -4.48 (inactive); in test [2] (5 µM), -14.5 (inactive).
The like results for `CC(C)NCC(O)COc1ccc(CCOCC2CC2)cc1` (stereo not drawn) [Betaxolol] were, in that order, 0.636, 0.615, -12.6 (inactive) and -10.5 (inactive).
The like results for `O=C(O)c1cc(-c2ccc(F)cc2F)ccc1O` [Diflunisal] were, in that order, 0.772, 1.08, -4.48 (inactive) and 6.86 (inactive).
Taken in the same sequence, the figures for `Cc1cn([C@H]2C[C@H](N=[N+]=[N-])[C@@H](CO)O2)c(=O)[nH]c1=O` [Zidovudine] were 0.929, 0.666, 11.9 (inactive) and -21.5 (inactive).
With `CCOC(=O)c1ncn2c1CN(C)C(=O)c1cc(F)ccc1-2` [Flumazenil], the “fiber score / MBP score” value was 0.859 in test [1] (1 µM) and 0.835 in test [1] (5 µM). The values for the myelination in test [2] (1 µM) and in test [2] (5 µM) were -6.81 (inactive) and -19.8 (inactive), respectively.
The like results for `O=c1c(O[C@@H]2O[C@H](CO)[C@@H](O)[C@H](O)[C@H]2O)c(-c2ccc(O)c(O)c2)oc2cc(O)cc(O)c12` [Isoquercitrin] were, in that order, 1.09, 0.826, 1.55 (inactive) and -11.7 (inactive).
Taken in the same sequence, the figures for `CCCCN1CCCC1CNC(=O)c1cc(C#N)c2ccccc2c1OC` (stereo not drawn) [Nafadotride] were 0.516, 0.414, -15 (inactive) and -20.4 (inactive).
